# A selection: hits, their analogues and other compounds. The true share with any hit is near 12%.
# BAZ2B block: inhibitors of human BAZ2B bromodomain | Q9UIF8 | AlphaScreen BAZ2B-H3K14Ac peptide displacement | Potency, µM (series often up to 114 µM), inactives show top-dose activity change, negative = inhibition, usual class: inhibitors | 4.4% of 360,000 active | AID 504333; further: on the % scale 0 is the no-effect control and ±100 the full control effect; nearly all actives have a fitted effect of over 60% in size
#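 AlphaScreen luminescence quantifies BAZ2B engagement of H3K14Ac peptide; the protein and biotinylated peptide are both at 50 nM final, buffer PBS pH 7.4 with 0.01% Tween-20, all steps at room temperature.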
# HP1b chromo inh: HP1-beta chromodomain-methylated histone interaction inhibition; P83916; AlphaScreen HP1-beta / biotin-H3K9me3 peptide binding; Potency, µM (series often up to 114 µM), without a hit: at the top dose activity change, negative = inhibition, hits mostly inhibitors; 0.56% of 390,000 active; AID 540317; further: nearly all actives have a fitted effect of over 70% in size
# Target sequence (P83916 whole entry, looked up): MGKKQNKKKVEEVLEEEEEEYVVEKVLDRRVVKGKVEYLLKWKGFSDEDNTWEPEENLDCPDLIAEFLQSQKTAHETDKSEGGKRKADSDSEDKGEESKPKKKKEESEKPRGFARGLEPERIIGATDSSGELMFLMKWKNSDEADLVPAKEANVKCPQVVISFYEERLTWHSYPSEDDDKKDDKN
#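 Compound inhibition of the preformed complex between 50 nM HP1-beta and 50 nM biotinylated H3K9me3 peptide was read by AlphaScreen. Buffer was PBS pH 7.4 with 0.01% Tween-20. Incubations ran 30 min at room temperature, with 10 ug/mL donor/acceptor beads.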
# JMJD2A Tudor: blocks the human JMJD2A Tudor domain. AlphaScreen JMJD2A-Tudor / H3K4me3 peptide binding. Potency, µM (top dose mostly 114 µM), without a hit: at the highest dose activity change, negative = inhibition, hits mostly inhibitors. 4.4% of 390,000 active. AID 504339; further: on the % scale 0 is the no-effect control and ±100 the full control effect; nearly all actives have a fitted effect of over 50% in size
# L3MBTL1 inh: blocks human L3MBTL1. AID 485360. 0.66% of 230,000 active. AlphaScreen L3MBTL1–H3K9me1 peptide binding. Q9Y468. Potency, µM (titrated, usually from 57.1 µM), without a hit: at the highest dose activity, negative = inhibition, hits mostly inhibitors; further: on the % scale 0 is the no-effect control and ±100 the full control effect; nearly all actives have a fitted effect of over 60% in size
#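 First, the protein-peptide complex forms for 30 min at room temperature (L3MBTL1 50 nM, biotinylated H3K9me1 peptide 75 nM). Next, compounds are pin-transferred and incubated 30 min. Finally, AlphaScreen beads are added and read after 30 min.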
# Sfp PPTase inh: Sfp phosphopantetheinyl transferase inhibition; Q9F4F7; Biochemical Sfp PPTase activity, qHTS; 3.5% of 310,000 active; Potency, µM, for inactives: largest response in the series, negative = inhibition, hits mostly inhibitors;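 further: the enzyme is Sfp with the accession as filed and its product quenches rhodamine fluorescence; 0% = enzyme reaction without inhibitor and -100% = no enzyme wells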
#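 Buffer: 50 mM Hepes-Na pH 7.6, 10 mM MgCl2, 0.01% Nonidet P-40, 0.01% BSA. Enzyme 15 nM, pre-exposed to compound 15 min; substrates then added and fluorescence change tracked over 30 min.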
# G9a inh: inhibitors of human histone lysine methyltransferase G9a | G9a H3K9 monomethylation, AlphaScreen, 2 h | 8.8% of 350,000 active | Potency, µM (titrated, usually from 102 µM), for inactives: at the top dose activity, negative = inhibition, actives largely listed as inhibitors | Q96KQ7; further: on the % scale 0 is the no-effect control and ±100 the full control effect; nearly all actives have a fitted effect of over 75% in size
# Target sequence (Q96KQ7 913-1193 limits assumed): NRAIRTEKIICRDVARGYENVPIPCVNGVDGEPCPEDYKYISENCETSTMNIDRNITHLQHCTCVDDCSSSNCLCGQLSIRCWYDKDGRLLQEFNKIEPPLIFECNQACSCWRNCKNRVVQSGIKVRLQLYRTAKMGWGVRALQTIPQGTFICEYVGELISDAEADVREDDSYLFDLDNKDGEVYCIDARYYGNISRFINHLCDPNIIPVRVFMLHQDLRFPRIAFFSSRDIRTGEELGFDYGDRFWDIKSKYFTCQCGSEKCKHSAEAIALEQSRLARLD
#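 AlphaScreen read-out: biotin-H3K9 peptide (500 nM) methylation by 20 nM enzyme with 20 uM SAM, 2 h at room temperature after 15 min compound preincubation; anti-monomethyl H3K9 antibody plus donor/acceptor beads, 10 min dark.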
# * = called active by the depositor; u = inconclusive; x = not tested or not shown; ! = a repeat was not active; [ ] = dose if it differs, or a comment. The call rests on the fitted dose curve; in most records, active means well fitted curve in the direction sought with a large enough effect; inconclusive means small, poorly fitted or top-dose-only effect, or another doubt; inactive means no such curve, though single readings can be large; an effect the other way counts as inactive or inconclusive. Potency means the concentration at half of the fitted maximal effect.
SMILES,BAZ2B block,HP1b chromo inh,JMJD2A Tudor,L3MBTL1 inh,Sfp PPTase inh,G9a inh
CCn1c(-c2c[nH]c3ccccc23)n[nH]c1=S,1%,-15%,4µM*,x,-7%,1.3µM*
O=C1CC(c2cccs2)Sc2nc3ccccc3n21 (stereo not drawn),9%,54%,13%,3%,-2%,u
COc1ccc(-n2c(-c3ccccc3)cc3c2CCCC3=O)cc1,11µM*,u,32µM*,32µM*,-3%,13µM*
O=C(NC(=S)NCc1ccco1)c1cccc(Cl)c1,u,x,x,x,-3%,71µM*
O=C(NCCCN1CCN(c2ccccc2)CC1)c1nnc(Cc2c(F)cccc2Cl)o1,u,-18%,u,x,x,-32%[59 µM]
COc1ccc(S(=O)(=O)N2CCCCCC2)cc1NC(=O)CC1OC(=O)c2ccccc21 (stereo not drawn),8%,21%,-14%,0%,x,-32%
CC1Cc2ccccc2N1C(=S)NC(=O)c1ccco1 (stereo not drawn),x,u,-35%,8%,40µM*,40µM*
CC(=NNC(=S)N1CCCCC1)c1cccc(C)n1,x,u,25µM*,x,x,x
O=C1CCCCC1CCc1ccncc1 (stereo not drawn),x,38%,-2%,x,x,x
Cc1cc(-c2csc(N)n2)c(C)n1-c1ccc(Cl)c(Cl)c1,u,u,56µM*,-9%,-1%,20µM*
CCN(CC)c1ccc(N=Nc2nn(C)c(C)c2[N+](=O)[O-])cc1,10µM*,14µM*,u,u,-14%,u
O=C(Nc1nccs1)C1CCCN1S(=O)(=O)c1ccc(Cl)cc1 (stereo not drawn),x,22%,-13%,-1%,9%,-46%[59 µM]
C[C@@H]1COC(=O)[C@@H](Cc2ccc(F)cc2)CC/C=C\C[C@@H](CC(=O)NCCO)C(=O)N1,x,25%,-22%,10%,x,x
CC(C)(C)c1ccc(S(=O)(=O)c2cnc(SCC(=O)Nc3ccc4c(c3)OCCO4)[nH]c2=O)cc1,u,12%,-33%,x,x,-36%[59 µM]
COc1ccc(C(=O)NC(=S)NNC(=O)c2ccc(O)cc2)cc1[N+](=O)[O-],6%,6%,-18%,x,10%,32µM*
O=C(O)c1cccc(Nc2nc(-c3ccccc3)nc3ccccc23)c1,u,16%,-13%,x,10%,56µM*
CC(C)NC(=O)c1cc(-c2ccco2)nn1-c1ccc(Cl)cc1,50µM*,u,35µM*,-18%,10µM*,3.5µM*
COC(=O)/C(=C\C=C\c1ccccc1)NC(=O)c1ccccc1,-4%,-3%,25µM*,16%,-6%,-15%
O=c1c(S(=O)(=O)c2ccccc2)cn(Cc2ccc(F)cc2)c2cc(N3CCCC3)c(F)cc12,1%,25%,-1%,x,x,2%[59 µM]
CCCCCC(=O)Nc1nc(C)c(-c2csc(Nc3ccccc3OC)n2)s1,u,-12%,u,-6%,-12%,u
CCOC(=O)N1CCN(C(=O)c2ccc(Oc3ccc([N+](=O)[O-])cc3)cc2)CC1,-16%,-4%,-20%,-1%,4%,-15%
CCCc1[nH]nc2c1C(c1ccc(O)c(OC)c1)C(C#N)=C(N)O2 (stereo not drawn),-36%,2%,-16%,-1%,-6%,50µM*
CCOc1ccc(-n2c(SCc3ccc([N+](=O)[O-])cc3)nnc2-c2ccccc2)cc1,-30%,0%,56µM*,-3%,0%,u
COc1cc(/C=C2\CCOC2=O)cc(OC)c1OC,29%,19%[57 µM],-9%,-18%,9%,87%
O=C1CSC(=S)N1/N=C/c1ccc(C(F)(F)F)cc1,-15%,12%,-31%,x,-5%,79µM*
CCOC(=O)c1cnc(-n2nc(C)cc2C)nc1NC1CCCC1,1%,44%,-23%,21%,32µM*,x
CCOc1ccccc1NC(=O)Cc1ccccc1OC,7%,9%,-21%,-16%[11.4 µM],16%,8%[59 µM]
O=[N+]([O-])c1ccc2[nH]c(=S)sc2c1,x,u,50µM*,x,x,x
O=C(CN1CCOCC1)NNc1c2ccccc2nc2ccccc12,-7%,10%,u,38%,-1%,x

# Screening data deposited in PubChem BioAssay by National Center for Advancing Translational Sciences (NCATS).
